# Results reported in PubChem BioAssay.
# Several values for one entry are separate records, joined by “and”; a condition that tells them apart may be missing. Equal values may be shown once. Activity calls are given as the source filed them.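 Rule for the calls, unless noted: active = normalized viability below 100% at a tested concentration; inactive = the rest.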
# Key:
# [1] = hESC survival regulators, cell-based (AID 493140; call rule not given here;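 note: cells exposed to compounds for four days before counting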); conditions: human embryonic stem cell survival screen; stronger effect = higher value
# [2] = stimulators of insulin release from INS-1E, primary screen, cell-based, 5 mM glucose, NPC library (AID 1117329;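 active = compound raises insulin release from rat beta cells at 5 mM glucose, no numeric limit stated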); conditions: rat INS-1E insulin secretion, at 10 µM, stronger effect = higher value
# [3] = growth inhibition of GSK3B-pretreated HCT116 cells – cell-based, CellTiter-Glo, 0.2 to 20 µM (AID 1117336;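 active = compounds lowering colon cancer cell viability after pretreatment blocking the GSK3B kinase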); conditions: HCT116 viability after GSK3B inhibitor, at 20 µM, stronger effect = higher value
# [4] = inhibition of endothelial tube formation, primary screen, imaging, VEGF stimulated, CD31 staining, tube area, NPC library (AID 1117340;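 active = compound that reduces growth-factor-driven endothelial tube area in a mixed cell culture, no cutoff stated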); conditions: VEGF-stimulated ADSC/ECFC co-culture, at 10 µM, stronger effect = higher value
# [5] = glucagon-like peptide 1 release enhancers, primary assay, NCI-H716 cell line, NPC library (AID 1117341;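 active = compound raises GLP1 secretion from the human gut endocrine cells, with no numeric limit stated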); conditions: NCI-H716 cells, at 10 µM, stronger effect = higher value
# [6] = HCT116 colon cancer cell growth inhibition, primary screen, CellTiter-Glo luminescence, NPC library (AID 1117342;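 active = compounds that lower survival of HCT116 colon cancer cells in the luminescence readout, no numeric limit stated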); conditions: at 20 µM (top of the series)
# [7] = CellTiter-Glo luminescent readout of SW480 viability loss, NPC library primary (AID 1117343;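 active = compounds that lower viability of the colon cancer cells in the luminescence readout, with no numeric limit stated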); conditions: CellTiter-Glo luminescence; at 20 µM (top of the series) unless noted
# [8] = decreased DLD-1 cellular survival, CellTiter-Glo luminescent readout, NPC compound collection, primary HTS (AID 1117346;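 active = compounds that lower survival of DLD-1 colon cancer cells in the luminescence readout, no cutoff given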); conditions: DLD-1 viability, CellTiter-Glo luminescence; at 20 µM (top of the series)
# [9] = molecular target: 6-phosphogluconate dehydrogenase, decarboxylating (Homo sapiens) (UniProt P52209); assay: 6PGD enzyme inhibitors, primary screen, biochemical, human, recombinant enzyme, NADPH absorbance (AID 1159550;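 active = at least 20% inhibition of 6-phosphogluconate dehydrogenase activity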); conditions: recombinant 6PGD, NADPH absorbance 341 nm; at 10 µM; stronger effect = higher value
# [10] = modulation of C. elegans fzo-1 (AID 1259413; call rule not given here;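 note: fzo-1 mutant C. elegans worms in liquid wells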); conditions: C. elegans fzo-1 modulator screen, mean read-out; stronger effect = higher value
# [11] = differential killing of epithelial or mesenchymal cells, primary screen, imaging, PC-3E GFP, TEM4-18 mCherry, co-culture (AID 1345086;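 active = compounds killing one labelled cell type while sparing the other, by normalised counts and ratio limits, not self-fluorescent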;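 for all read-outs here: cells exposed to compound for 72 h before imaging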;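 for red/green cell ratio (normalised): normalised mesenchymal count divided by normalised epithelial count so high means epithelial killing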); conditions: imaging cell counts, at 1 µM; for red/green cell ratio (normalised): actives lie on both sides, counts scaled to control wells, 1 = unselective
# [12] = survival rescue of mitochondrial mutant cells in low glucose, primary screen, MELAS cybrids, Rieske KO mouse fibroblasts, CellTiter-Glo (AID 1508586;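 active = mean z-score across replicates of 1.96 or higher in either the MELAS or the Rieske mutant cell line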;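 note: z relative to plate mean and SD of compound and empty wells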)
# [13] = molecular target: NAD(+) hydrolase SARM1 (Homo sapiens) (UniProt Q6SZW1); assay: SARM1 TIR NADase inhibitors, cell lysate, NAD-Glo luminescence (AID 1508614;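 active = compound whose remaining NAD level is above about 45 nM, limit read from the data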;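 note: higher remaining NAD means stronger inhibition of SARM1 NADase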); conditions: SAM-TIR HEK293T lysate NADase, at 1 µM, stronger effect = higher value
# [14] = molecular target: Mitogen-activated protein kinase 7 (Homo sapiens) (UniProt Q13164); assay: ERK5 transactivation activators in reporter cells, primary screen, cell-based, HTS (AID 1508626;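 active = luciferase signal above three times the same-plate solvent-only control wells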;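 note: luciferase driven by Gal4-ERK5 fusion binding five Gal4 sites before minimal TATA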); conditions: HeLa Gal4-ERK5 transactivation, 18 h, at 5 µM, stronger effect = higher value
# [15] = viability rescue of complex I mutant cybrids, primary screen, cell-based, galactose medium, ATP luminescence (AID 1645843;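 active = z-score of at least 1.8 in each of two replicates, scored against plate mean and spread of sample wells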;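 note: positive z means more ATP and so rescue of galactose-driven cybrid death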); conditions: complex I mutant cybrid cells, 72 h, stronger effect = higher value
# [16] = stimulators of nuclear beta-catenin in C2C12, primary screen, imaging, WNT3A-conditioned medium, mouse C2C12, NPC library (AID 1117326; in the data active = nuclear beta-catenin stimulation mostly above about 4.2%, no sharp cut-off; inactive = mostly below about 10%); conditions: stronger effect = higher value
# [17] = sensitizers of A549 cells to miR-34 induction, primary screen, imaging, A549 dox-inducible miR-34, nuclei and caspase counts (AID 1347080;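 active = compounds whose cell count with miR-34 switched on is under 0.7 times the count with it off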); conditions: A549 miR-34 inducible, Hoechst nuclei count, 48 h
# [18] = ovarian cancer cell viability with rucaparib, profiling panel, oncology-focused library, rucaparib conditional (AID 1508598); conditions: patient-derived ovarian cancer cells, CellTiter-Glo viability, 144 h, stronger effect = lower value
# [19] = measured here: epithelial PC-3E GFP cell survival
# [20] = measured here: mesenchymal TEM4-18 mCherry cell survival
# [21] = MELAS cybrid survival, CellTiter-Glo 48 h, stronger effect = higher value
# [22] = Rieske KO mouse fibroblast survival, CellTiter-Glo 72 h
# Chain of 6-phosphogluconate dehydrogenase, decarboxylating (Homo sapiens) (P52209 whole entry, looked up): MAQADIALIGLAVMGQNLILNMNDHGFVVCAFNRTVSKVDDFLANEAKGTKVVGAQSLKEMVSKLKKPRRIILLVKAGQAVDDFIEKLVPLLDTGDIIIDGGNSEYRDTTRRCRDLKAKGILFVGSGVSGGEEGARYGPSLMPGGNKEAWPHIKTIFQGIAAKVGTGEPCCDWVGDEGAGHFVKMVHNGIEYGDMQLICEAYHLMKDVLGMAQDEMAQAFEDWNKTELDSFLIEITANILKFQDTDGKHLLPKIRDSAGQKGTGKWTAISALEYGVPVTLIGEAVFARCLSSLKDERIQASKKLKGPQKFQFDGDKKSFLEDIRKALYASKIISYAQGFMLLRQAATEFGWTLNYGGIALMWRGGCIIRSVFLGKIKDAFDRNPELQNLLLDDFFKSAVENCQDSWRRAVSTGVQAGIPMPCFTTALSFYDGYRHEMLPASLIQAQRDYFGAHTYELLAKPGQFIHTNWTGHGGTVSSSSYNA
# Chain of Mitogen-activated protein kinase 7 (Homo sapiens) (Q13164 whole entry, looked up, the tested form may be a part): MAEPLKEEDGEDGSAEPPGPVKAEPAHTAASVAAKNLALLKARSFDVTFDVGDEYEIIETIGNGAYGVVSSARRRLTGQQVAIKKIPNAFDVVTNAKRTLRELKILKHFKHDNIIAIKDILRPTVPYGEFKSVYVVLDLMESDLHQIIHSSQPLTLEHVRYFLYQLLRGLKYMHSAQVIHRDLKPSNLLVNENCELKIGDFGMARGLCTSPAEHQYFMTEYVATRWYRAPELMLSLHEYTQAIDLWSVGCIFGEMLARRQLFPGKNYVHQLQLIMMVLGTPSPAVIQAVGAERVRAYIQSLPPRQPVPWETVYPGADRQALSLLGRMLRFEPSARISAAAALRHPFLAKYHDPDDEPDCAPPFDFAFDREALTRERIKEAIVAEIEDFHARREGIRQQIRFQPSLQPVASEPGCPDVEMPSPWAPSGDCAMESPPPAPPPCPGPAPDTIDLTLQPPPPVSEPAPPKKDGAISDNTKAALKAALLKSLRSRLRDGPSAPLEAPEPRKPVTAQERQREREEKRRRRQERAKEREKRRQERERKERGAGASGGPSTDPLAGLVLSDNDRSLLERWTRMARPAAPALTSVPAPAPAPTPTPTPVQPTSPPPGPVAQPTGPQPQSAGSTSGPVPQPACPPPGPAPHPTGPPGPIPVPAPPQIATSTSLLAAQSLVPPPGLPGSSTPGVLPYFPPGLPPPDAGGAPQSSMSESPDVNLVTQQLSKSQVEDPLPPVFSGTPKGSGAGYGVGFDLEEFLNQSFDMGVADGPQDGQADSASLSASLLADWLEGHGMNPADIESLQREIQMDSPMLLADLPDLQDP
# Chain of NAD(+) hydrolase SARM1 (Homo sapiens) (Q6SZW1 whole entry, looked up, the tested form may be a part): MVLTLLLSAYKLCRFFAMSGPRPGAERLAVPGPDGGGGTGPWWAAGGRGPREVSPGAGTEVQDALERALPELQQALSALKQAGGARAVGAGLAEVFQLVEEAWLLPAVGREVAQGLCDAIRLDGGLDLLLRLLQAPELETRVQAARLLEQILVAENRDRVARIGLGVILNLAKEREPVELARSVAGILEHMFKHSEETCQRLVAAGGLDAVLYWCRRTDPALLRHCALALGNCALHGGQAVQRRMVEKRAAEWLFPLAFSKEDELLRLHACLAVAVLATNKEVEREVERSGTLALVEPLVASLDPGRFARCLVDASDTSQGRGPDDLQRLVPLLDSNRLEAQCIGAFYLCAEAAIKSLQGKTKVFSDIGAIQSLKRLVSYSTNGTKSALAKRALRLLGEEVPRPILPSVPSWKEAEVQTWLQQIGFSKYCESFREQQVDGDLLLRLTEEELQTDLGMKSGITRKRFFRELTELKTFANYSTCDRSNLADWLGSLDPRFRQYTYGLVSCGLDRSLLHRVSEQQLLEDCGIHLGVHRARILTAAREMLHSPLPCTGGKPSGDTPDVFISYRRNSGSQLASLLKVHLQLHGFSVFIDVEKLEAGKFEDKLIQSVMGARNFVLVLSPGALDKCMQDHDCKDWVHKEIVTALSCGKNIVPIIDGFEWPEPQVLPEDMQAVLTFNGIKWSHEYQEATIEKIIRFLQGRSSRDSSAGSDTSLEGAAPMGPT
smiles,measurement,setting,value
CCCC(=O)Nc1ccc(OCC(O)CNC(C)C)c(C(C)=O)c1 (stereo not drawn),survival,[1],12.1 (inactive)
same,insulin secretion stimulation,[2],0.7% (inactive)
same,viability decrease,[3],-32% (inactive)
same,tube area decrease,[4],13.3% (inactive)
same,GLP1 secretion stimulation,[5],0.9% (inactive)
same,inhibition of viability,[6],2.87% (inactive)
same,viability decrease (inhibition),[7],15.1% (inactive)
same,viability decrease (inhibition),[8],-8.8% (inactive)
same,inhibition,[9],5.09% (inactive)
same,mean signal,[10],238 (inactive)
same,red/green cell ratio (normalised),[11],0.87 (inactive)
same,normalised cell number,[11]; [19],1.07
same,normalised cell number,[11]; [20],0.93
same,z-score,[12]; [21],-0.162 (inactive) and 0.587 (inactive)
same,z-score,[12]; [22],-0.138 and 0.913
same,remaining NAD,[13],10 nM (inactive)
same,luciferase signal,[14],60 AU (inactive)
same,z-score,[15],1.51 (inactive)
Cc1ccc(-n2nc(C(C)(C)C)cc2NC(=O)Nc2ccc(OCCN3CCOCC3)c3ccccc23)cc1,nuclear beta-catenin stimulation,[16]; at 10 µM,13.4% (inactive)
same,nuclear beta-catenin stimulation,"[16]; stimulation, at 2 µM",7%
same,viability decrease,[3],73% (active)
same,inhibition of viability,[6],66.5% (active)
same,viability decrease (inhibition),[7],64.1% (active)
same,viability decrease (inhibition),[8],31% (inactive)
same,fold change,"[17]; stronger effect = lower value, cell number ratio, induced over uninduced",0.925 (inactive)
same,fold change,[17]; measured here: relative caspase fold change +Dox/-Dox,0.866
same,cell count,"[17]; measured here: total cells with miR-34 induction, stronger effect = lower value",7750
same,cell count,[17]; measured here: total cells without miR-34 induction,8380
same,z-score,[12]; [21],-0.536 (inactive)
same,z-score,[12]; [22],-0.851
same,viability,"[18]; at 0.000305 µM, OCI-C5x cells, with rucaparib 10 µM, 100% = cells with rucaparib alone",105% (inactive)
same,viability,"[18]; at 0.000305 µM, OCI-C5x cells, without rucaparib",123% (inactive)
same,viability,"[18]; at 0.000305 µM, OCI-P5x cells, with rucaparib 20 µM, 100% = cells with rucaparib alone",112% (inactive)
same,viability,"[18]; at 0.000305 µM, OCI-P5x cells, without rucaparib",115% (inactive)
same,viability,"[18]; at 0.00122 µM, OCI-C5x cells, with rucaparib 10 µM, 100% = cells with rucaparib alone",97.2% (active)
same,viability,"[18]; at 0.00122 µM, OCI-C5x cells, without rucaparib",113% (inactive)
same,viability,"[18]; at 0.00122 µM, OCI-P5x cells, with rucaparib 20 µM, 100% = cells with rucaparib alone",97.9% (active)
same,viability,"[18]; at 0.00122 µM, OCI-P5x cells, without rucaparib",104% (inactive)
same,viability,"[18]; at 0.00488 µM, OCI-C5x cells, with rucaparib 10 µM, 100% = cells with rucaparib alone",106% (inactive)
same,viability,"[18]; at 0.00488 µM, OCI-C5x cells, without rucaparib",116% (inactive)
same,viability,"[18]; at 0.00488 µM, OCI-P5x cells, with rucaparib 20 µM, 100% = cells with rucaparib alone",91.6% (active)
same,viability,"[18]; at 0.00488 µM, OCI-P5x cells, without rucaparib",111% (inactive)
same,viability,"[18]; at 0.0195 µM, OCI-C5x cells, with rucaparib 10 µM, 100% = cells with rucaparib alone",105% (inactive)
same,viability,"[18]; at 0.0195 µM, OCI-C5x cells, without rucaparib",120% (inactive)
same,viability,"[18]; at 0.0195 µM, OCI-P5x cells, with rucaparib 20 µM, 100% = cells with rucaparib alone",101% (inactive)
same,viability,"[18]; at 0.0195 µM, OCI-P5x cells, without rucaparib",108% (inactive)
same,viability,"[18]; at 0.0781 µM, OCI-C5x cells, with rucaparib 10 µM, 100% = cells with rucaparib alone",100% (inactive)
same,viability,"[18]; at 0.0781 µM, OCI-C5x cells, without rucaparib",107% (inactive)
same,viability,"[18]; at 0.0781 µM, OCI-P5x cells, with rucaparib 20 µM, 100% = cells with rucaparib alone",108% (inactive)
same,viability,"[18]; at 0.0781 µM, OCI-P5x cells, without rucaparib",109% (inactive)
same,viability,"[18]; at 0.313 µM, OCI-C5x cells, with rucaparib 10 µM, 100% = cells with rucaparib alone",107% (inactive)
same,viability,"[18]; at 0.313 µM, OCI-C5x cells, without rucaparib",114% (inactive)
same,viability,"[18]; at 0.313 µM, OCI-P5x cells, with rucaparib 20 µM, 100% = cells with rucaparib alone",97.2% (active)
same,viability,"[18]; at 0.313 µM, OCI-P5x cells, without rucaparib",101% (inactive)
same,viability,"[18]; at 1.25 µM, OCI-C5x cells, with rucaparib 10 µM, 100% = cells with rucaparib alone",107% (inactive)
same,viability,"[18]; at 1.25 µM, OCI-C5x cells, without rucaparib",115% (inactive)
same,viability,"[18]; at 1.25 µM, OCI-P5x cells, with rucaparib 20 µM, 100% = cells with rucaparib alone",96.1% (active)
same,viability,"[18]; at 1.25 µM, OCI-P5x cells, without rucaparib",95.3% (active)
same,viability,"[18]; at 5 µM, OCI-C5x cells, with rucaparib 10 µM, 100% = cells with rucaparib alone",117% (inactive)
same,viability,"[18]; at 5 µM, OCI-C5x cells, without rucaparib",144% (inactive)
same,viability,"[18]; at 5 µM, OCI-P5x cells, with rucaparib 20 µM, 100% = cells with rucaparib alone",96.1% (active)
same,viability,"[18]; at 5 µM, OCI-P5x cells, without rucaparib",94.8% (active)
N=c1nc(N2CCCCC2)cc(N)n1O,survival,[1],23.2 (inactive)
same,nuclear beta-catenin stimulation,[16]; at 10 µM,0.1% (inactive)
same,nuclear beta-catenin stimulation,"[16]; stimulation, at 2 µM",8.6%
same,viability decrease,[3],3.1% (inactive)
same,inhibition of viability,[6],10.8% (inactive)
same,viability decrease (inhibition),[7],-3.9% (inactive)
same,viability decrease (inhibition),[8],7.1% (inactive)
same,inhibition,[9],0.805% (inactive)
same,mean signal,[10],252 (inactive)
same,red/green cell ratio (normalised),[11],1.27 (inactive)
same,normalised cell number,[11]; [19],1.08
same,normalised cell number,[11]; [20],1.37
same,z-score,[12]; [21],-0.417 (inactive) and -0.443 (inactive)
same,z-score,[12]; [22],0.0783 and -0.248
same,remaining NAD,[13],10 nM (inactive)
same,luciferase signal,[14],44 AU (inactive)
